High-throughput results deposited in PubChem by several laboratories.
Jurkat NFkB inh = inhibitors of the PMA/ionomycin-induced NF-kB reporter in Jurkat cells | actives 0.53% (n = 330,000) | PMA/ionomycin-induced NF-kB luciferase reporter, luminescence | inhibition, % at 4 µM; in the data active means inhibition above about 50%
Gli-Sufu block = blocks Gli-Sufu signaling in a luciferase reporter; Sufu-KO-LIGHT fibroblasts, Gli luciferase reporter luminescence; inhibition, % at 5 µM; actives 0.74% (n = 340,000);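 active means inhibition above about 55%, limit read from the data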;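 further: 0% = DMSO-treated cells and 100% = wells with medium but no cells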
CSC inhib = cancer stem cell inhibition; cancer stem cell-like cells viability, luminescence; inhibition, % at 7.5 µM; actives 1.1% (n = 300,000); in the data active means inhibition above about 75%; inconclusive means no clear call, values can overlap the other calls; tested in HMLE shEcad cells
Mdm2-MdmX inh = inhibitors of human Mdm2/MdmX interaction. O15151+Q00987. SaOS-2 split-luciferase Mdm2/MdmX complementation, luminescence. inhibition, % at 8 µM. actives 3% (n = 330,000). AID 485346;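 active means inhibition of at least 50% at 8 µM in the primary screen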
Target sequence (O15151 whole entry, looked up): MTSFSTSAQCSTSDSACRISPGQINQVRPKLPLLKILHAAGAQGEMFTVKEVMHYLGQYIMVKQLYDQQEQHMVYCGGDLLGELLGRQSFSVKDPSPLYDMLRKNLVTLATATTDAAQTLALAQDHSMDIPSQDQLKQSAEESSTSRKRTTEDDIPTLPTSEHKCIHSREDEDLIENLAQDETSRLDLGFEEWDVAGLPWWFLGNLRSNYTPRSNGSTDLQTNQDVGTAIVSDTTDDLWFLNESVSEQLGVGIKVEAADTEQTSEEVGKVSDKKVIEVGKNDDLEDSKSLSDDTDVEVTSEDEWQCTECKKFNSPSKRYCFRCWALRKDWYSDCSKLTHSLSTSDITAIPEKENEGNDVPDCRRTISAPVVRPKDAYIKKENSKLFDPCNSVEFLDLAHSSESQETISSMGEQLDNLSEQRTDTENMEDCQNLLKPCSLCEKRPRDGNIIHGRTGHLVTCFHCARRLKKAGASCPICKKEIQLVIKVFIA
Target sequence (Q00987 whole entry, looked up): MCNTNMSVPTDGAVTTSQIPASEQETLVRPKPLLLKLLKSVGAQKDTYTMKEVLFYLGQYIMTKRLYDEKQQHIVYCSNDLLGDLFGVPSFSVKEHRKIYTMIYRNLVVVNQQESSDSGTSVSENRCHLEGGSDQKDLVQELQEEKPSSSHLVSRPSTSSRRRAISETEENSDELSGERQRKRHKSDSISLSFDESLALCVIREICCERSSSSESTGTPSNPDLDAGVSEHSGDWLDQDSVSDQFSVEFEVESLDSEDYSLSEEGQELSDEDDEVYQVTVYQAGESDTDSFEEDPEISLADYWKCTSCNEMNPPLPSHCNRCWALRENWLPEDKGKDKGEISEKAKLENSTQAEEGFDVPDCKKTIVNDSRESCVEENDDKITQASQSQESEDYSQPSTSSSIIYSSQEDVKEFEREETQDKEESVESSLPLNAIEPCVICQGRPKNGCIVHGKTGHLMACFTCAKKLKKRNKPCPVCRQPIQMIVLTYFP
aSyn UTR inh = MLPCN primary screen, SNCA 5' untranslated region. alpha-synuclein 5'UTR reporter, inhibitor activity. inhibition, % (tested at 7.5 µM). actives 0.82% (n = 300,000); in the data active means inhibition above about 60%; inconclusive means no clear call, values can overlap the other calls;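 further: H4 neuroglioblastoma cells stably carrying SNCA 5'UTR luciferase fusion; 0% = DMSO wells and 100% = positive control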
697 NFkB inh = inhibitors of the PMA/ionomycin-induced NF-kB reporter in 697 B cells; 697 B-cell NF-kB luciferase reporter, 16 h; inhibition, % at 4 µM; actives 0.33% (n = 330,000); in the data active means inhibition above about 35%
Mdm2-MdmX conf = human Mdm2/MdmX binding inhibition, confirmed. AID 489028. actives 55% (n = 10,000). inhibition, % at 8 µM. luminescent assay. shares compounds with Mdm2-MdmX inh; in the data active means inhibition above about 40%
Full FLuc ctr = full-length luciferase inhibition in Mdm2/MdmX counter-screen; shares compounds with Mdm2-MdmX inh; SaOS-2 full-length luciferase counterscreen, luminescence; inhibition, % at 8 µM; actives 77% (n = 6,200);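 active means mean inhibition at 8 µM reaching about 37%, which flags the compound as non-specific, limit read from the data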;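 further: p53-null SaOS-2 cells with luciferase driven by a doxycycline-inducible promoter; compound on cells about two nights before reading with doxycycline added after day one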
Gli-Sufu confirm = confirmation of Gli-SUFU pathway antagonists | inhibition, % at 5 µM | shares compounds with Gli-Sufu block | AID 602428 | actives 40% (n = 2,500) | Sufu-KO-LIGHT cells, Gli luciferase reporter, luminescence;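 active means mean inhibition at 5 µM reaching about 45%, limit read from the data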;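 further: plate controls were DMSO-treated cells for no effect and wells lacking cells for full effect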
SufuKO cytotox = cytotoxicity counter-screen for Gli-SUFU antagonists | shares compounds with Gli-Sufu block | Sufu-KO-LIGHT cells cytotoxicity, ATP luminescence | cytotoxicity, % at 5 µM | actives 32% (n = 2,500);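 active means mean cytotoxicity at 5 µM above about 25%, limit read from the data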;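 further: cells exposed to compound overnight for roughly 16 to 18 hours; plate controls were DMSO wells with cells for no effect and medium without cells for full effect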
Wnt3a cs = inhibits Wnt3a reporter, counter-screen for Gli-SUFU antagonists | shares compounds with Gli-Sufu block | Wnt-LIGHT cells, Wnt3a-driven luciferase reporter, luminescence | AID 651995 | actives 20% (n = 2,500) | inhibition, % at 6.25 µM;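 active means mean inhibition above about 25%, limit read from the data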
* = called active by the depositor; ? = inconclusive; . = no result shown; + = active, no number; ! = not confirmed by another sample. An excerpt weighted towards active compounds, which were near 4.5% of everything screened.

SMILES	Jurkat NFkB inh	Gli-Sufu block	CSC inhib	Mdm2-MdmX inh	aSyn UTR inh	697 NFkB inh	Mdm2-MdmX conf	Full FLuc ctr	Gli-Sufu confirm	SufuKO cytotox	Wnt3a cs
COc1ccc(Nc2nc(N3CCCCC3)c3ccccc3n2)cc1	16	58*	16	59*	-13	-55	30	.	49*	39*	-24
COc1cccc(C2=Nn3c(nnc3-c3ccccc3O)SC2)c1	5	6	12	20	11	-22	.	.	.	.	.
Cc1cc(S(=O)(=O)N2CCCC(C(=O)Nc3ccc(C(=O)O)cc3)C2)ccc1Cl (centres undefined)	-5	55*	-11	1	-4	-1	.	.	16	-7	14
COc1ccc(NC(=O)c2oc3ccccc3c2NC(=O)c2ccc(OC)c(OC)c2)c(OC)c1	.	3	.	.	.	.	.	.	.	.	.
CCCCCn1c(=N)n(CC(O)COc2ccccc2OC)c2ccccc21 (centres undefined)	13	81*!	4	61*!	8	-11	28	.	41	17	-14
CN(C)C1=NC[C@H](Cc2ccccc2)N1CCCC1CCCC1	24	56*	36	53*	.	-11	28	68*	44	31*	13
Brc1ccc2[nH]c3c(c2c1)CCC3	-25	2	24	8	31	-94	.	.	.	.	.
COc1ccccc1C(=O)NNC(=S)NC(=O)c1cccs1	1	.	3	63*	73*	19	35	.	.	.	.
O=C(O)c1cccc2c1C(=O)c1ccc(-c3ccc(F)cc3F)cc1S2(=O)=O	7	-6	-7	20	.	18	.	.	.	.	.
Cc1cc(Nc2ccccc2)nc(NCc2ccccc2)n1	36	68*	34	53*	0	-43	37	59*	58*	33*	25*
O=C(Cc1ccc([N+](=O)[O-])cc1)Nc1cc(C(F)(F)F)cc(C(F)(F)F)c1	16	2	13	51*	36	-3	75*	63*	.	.	.
Cc1ccc(S(=O)(=O)Nc2ccccc2C(=O)Nc2nc(-c3ccc(F)cc3)cs2)cc1	8	77*	0	86*	40	-25	90*	22	79*	35*	78*
Cc1cc(C(=O)CSc2nnc3ccccn23)c(C)n1-c1ccccc1	17	54	-8	82*	102*	-25	86*	30	65*	40*	96*
Cc1ccc(C#N)c(SCc2nnc(-c3ccc(Cl)cc3)o2)n1	17	75*	8	88*	90*	-195	92*	57*	88*	60*	99*
COc1ccc(S(=O)(=O)N2CCCCCC2)cc1C(=O)N(C)CC(=O)Nc1cc(C)ccc1C	3	12	32	11	-24	3	.	.	.	.	.
CC(C)c1nnc(NC(=O)CC(=O)Nc2ccccc2C(=O)O)s1	-2	52	-7	67*	59	15	47*	74*	44	-5	48*
COc1cc(OC)c(C(=O)O/N=C(\N)c2ccc(C)cc2)cc1OC	3	-2	4	69*	-66	-13	43*	104*	.	.	.
O=c1ccc(-c2ccc(S(=O)(=O)NCC3CCN(Cc4cccc(F)c4)CC3)s2)n[nH]1	-21	59*	11	-15	9	1	.	.	13	22	-5
Cc1c(C(c2ccc(F)cc2)c2c(C)n(C)n(-c3ccccc3)c2=O)c(=O)n(-c2ccccc2)n1C	-2	5	-12	11	5	-1	.	.	.	.	.
CCOC(=O)c1cnc2c(OC)cccc2c1N1CCN(c2ccccn2)CC1	3	43	-6	20	47	-23	.	.	.	.	.
O=C1C=C(c2ccc3ccccc3c2)C[C@@H](c2ccc(F)cc2)C1	-5	-24	30	52*	.	-14	-6	.	.	.	.
CC(C)C(=O)Nc1ccc(C(=O)NNC(=S)NC(=O)c2ccco2)cc1	0	1	10	4	2	21	.	.	.	.	.
Cc1[nH]c(=O)c(S(=O)(=O)c2ccccc2)c(C)c1Cl	-13	0	-1	23	-6	8	.	.	.	.	.
Cc1cc(=O)n2nc(N3CCC(C(=O)NCc4ccccc4F)CC3)sc2n1	7	4	-5	13	3	10	.	.	.	.	.
c1cc2c(cc1Nc1nc(-c3ccc4c(c3)OCO4)cs1)OCCO2	-70	-20	2	-15	-89	-75	.	.	.	.	.
SMILES	Jurkat NFkB inh	Gli-Sufu block	CSC inhib	Mdm2-MdmX inh	aSyn UTR inh	697 NFkB inh	Mdm2-MdmX conf	Full FLuc ctr	Gli-Sufu confirm	SufuKO cytotox	Wnt3a cs
O=C(CN1CCCC1)N/N=C/c1c(O)ccc2ccccc12	20	55	35	72*	41	8	76*	39*	66*	37*	60*
Clc1cccc(Nc2ncnc3ccc(Br)cc23)c1	8	62*	58	74*	-51	-30	43*	36	20	2	11
CCOc1cccc2sc(NC(=O)CCS(=O)(=O)c3ccccc3)nc12	12	4	-5	70*	-14	-2	66*	35	.	.	.
CC(=O)c1cccc(N(CC(=O)Nc2ccccc2C(=O)N2CCCC2)S(C)(=O)=O)c1	0	4	-3	10	-7	23	.	.	.	.	.
COc1ccc2c(Cl)c(C(=O)N/N=C/c3ccc4c(c3)OCO4)sc2c1	0	-2	43	20	-8	-19	.	.	.	.	.
CCSc1nnc2n(-c3ccc(OC)cc3)c(=O)c3c4c(sc3n12)CCCC4	29	-1	-2	11	-10	15	.	.	.	.	.
CCOC(=O)c1sc2c(c1C)c(=O)n(Cc1ccccc1)c(=O)n2CCN(C)C	6	11	-7	-11	14	8	.	.	.	.	.
COc1cc(NC(=O)c2cc3ccccc3cc2OC)ccc1NC(=O)c1cccs1	3	57*	3	58*	-1	28	57*	90*	35	16	-71
CCc1ccccc1NC(=S)N=Nc1c(O)n(C)c2ccc(S(=O)(=O)N3CCOCC3)cc12	18	66*	40	52*	80*	3	60*	53*	48*	19	-25
COP(=O)(CC(=O)c1ccccc1)CC(=O)c1ccccc1	3	2	-10	29	10	13	.	.	.	.	.
